Assay results: PubChem BioAssay (EPA / NIEHS)
Records with an inconclusive call do not appear. Activity calls are given as the source filed them. The calls were made as follows, unless noted: active = hit-call score of the fitted dose curve at least 0.9, where 1 is the maximum; inconclusive = response in the unintended direction; inactive = score below 0.9.

How the values were obtained:
[1] = VALA_TUBHUV_Agonist_CellCount: Viability Assessment in the VALA Sciences human Umbilical Vein Endothelial Tubule Formation (TUBHUV) Agonism Assay (AID 2284309)
Method in brief: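 Viability endpoint by fluorescent imaging of fixed nuclear/CD31-stained HUVEC–HDF co-cultures. Readout is cell count, fitted upward against 0.1% DMSO. Compound exposure was 72 h in 10 ng/ml VEGF, after 3-day co-culture priming.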

[2] = VALA_TUBIPS_Antagonist_TubuleLength: VALA Sciences human iPS-derived Endothelial Tubule Formation (TUBIPS) Antagonist Assay (AID 2284313)
Method in brief: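 Tubule length was quantified by high-content imaging of CD31- and nuclear-stained cells, with 0.1% DMSO as neutral and 100 uM suramin as inhibition control. Compounds were applied for 3 days, in 10 ng/ml VEGF, to cultures pre-grown 3 days.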

[3] = VALA_MIGHUV2_CellCount: Viability Assessment in the VALA Sciences human Umbilical Vein Endothelial Cell Migration (MIGHUV) Assay, Area of Scratch Wound after Recovery (AID 2284314)
Method in brief: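 Viability read-out: Hoechst-stained nuclei counted by fluorescence imaging after a 24 h recovery period in fixed, scratched HUVEC plates. Compound was dosed within 30 min of scratching at six concentrations (triplicate); DMSO at 0.1 % served as baseline.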

[4] = VALA_MIGHUV2_Bcatenin: VALA Sciences human Umbilical Vein Endothelial Cell Migration (MIGHUV) Assay, Nuclear Translocation of beta-Catenin after Recovery (AID 2284315)
Method in brief: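 Nuclear beta-catenin imaged by immunofluorescence with Hoechst counterstain in fixed HUVEC, 24 h after scratch wounding and chemical addition. Six-point concentration-response in triplicate; activity scored as signal increase over 0.1% DMSO vehicle.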

[5] = VALA_MIGHUV2_WoundArea: VALA Sciences human Umbilical Vein Endothelial Cell Migration (MIGHUV) Assay, Area of Scratch Wound after Recovery (AID 2284316)
Method in brief: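 Wound-area endpoint read by fluorescence imaging of Hoechst-stained nuclei after a 24 h recovery period following scratch of HUVEC monolayers (9000 cells/well). Chemicals dosed within 30 min post-scratch, triplicate 6-point series, 0.1% DMSO vehicle; Cytochalasin D positive control.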

[6] = VALA_TUBIPS_Antagonist_CellCount: Viability Assessment in the VALA Sciences human iPS-derived Endothelial Tubule Formation (TUBIPS) Antagonism Assay (AID 2284335)
[7] = VALA_TUBHUV_Agonist_TubuleLength: VALA Sciences human Umbilical Vein Endothelial Tubule Formation (TUBHUV) Agonism Assay (AID 2284337)
Method in brief: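 Tubule length quantified by CD31 immunofluorescence imaging after fixation. HUVEC-HDF co-cultures (1:3) pre-grown 3 days with 10 ng/ml VEGF, then dosed 3 days in VEGF medium; 0.1 % DMSO vehicle baseline.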

[8] = VALA_TUBIPS_Agonist_CellCount: Viability Assessment in the VALA Sciences human iPS-derived Endothelial Tubule Formation (TUBIPS) Agonism Assay (AID 2284338)
Experimental: VALA_TUBIPS_Agonist is a cell-based, multiplexed assay that uses human iPS-derived endothelial cells (iPSC). Measurements were taken 72 hours after chemical dosing in a 96-well plate.VALA_TUBIPS_Agonist_CellCount is the one of two assay components measured from the VALA_TUBIPS_Agonist assay. It is designed to make measurements of viability, a form of viability reporter, as detected with fluorescence intensity signals by HCS Fluorescent Imaging technology. Data from the assay component VALA_TUBIPS_Agonist_CellCount was analyzed at the endpoint, VALA_TUBIPS_Agonist_CellCount, in the positive analysis fitting direction relative to DMSO as the negative control and baseline of activity. Using a type of viability reporter, loss-of-signal activity can be used to understand viability. To generalize the intended target to other relatable targets, this assay endpoint is annotated to the cell cycle intended target family, where the subfamily is cell count.
This HUVEC-HDF assay was designed to detect chemical suppression of tubulogenesis, i.e. antagonism. To measure tubulogenesis antagonism, HUVEC cells were co-cultured with HDF cells at a 1:3 ratio for 3-days in 10 ng/ml VEGF (i.e., favorable conditions with growth factors), then changed to assay medium containing 10 ng/ml VEGF and ToxCast compounds for an additional 3-day period. […]

[9] = VALA_TUBHUV_Antagonist_CellCount: Viability Assessment in the VALA Sciences human Umbilical Vein Endothelial Tubule Formation (TUBHUV) Antagonism Assay (AID 2284310)
Method in brief: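 Read-out is imaged cell count after nuclear and CD31 staining, fitted against 0.1% DMSO vehicle. Compounds were added for 3 days, in 10 ng/ml VEGF assay medium, to HUVEC–HDF co-cultures pre-grown 3 days.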

[10] = VALA_MIGHUV1_ScratchOnly_WoundArea: VALA Sciences human Umbilical Vein Endothelial Cell Migration (MIGHUV) Assay, Area of Scratch Wound Inhibited Recovery (AID 2284336)
Method in brief: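 Wound area remaining after 24 h recovery imaged by Hoechst nuclear fluorescence in scratched HUVEC cultures, chemicals added within 30 min of scratching across a 6-point series. Gain of signal fitted against 0.1% DMSO; cytochalasin D positive control.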

[11] = IUF_NPC2-5_viability_120hr: Viability Assessment at 120 hours in the Leibniz Research Institute for Environmental Medicine (IUF) Neural Progenitor Cell Migration and Differentiation Assay (NPC2-5) (AID 2284312; active = hit-call score of the fitted dose curve at least 0.9, where 1 is the maximum; inactive = score below 0.9)
Method in brief: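 Alamar blue resorufin fluorescence read after 5 days of differentiation, with compound present from day 0 and replenished at day 3. Primary hNPC spheres on laminin-coated plates, 37C; seven concentrations plus solvent control, fitted against DMSO.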

[12] = IUF_NPC1_cytotoxicity_72hr: Cytotoxicity Assessment at 72 hours in the Leibniz Research Institute for Environmental Medicine (IUF) Neural Progenitor Cell Proliferation Assay (NPC1) (AID 2284332);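 also: rising LDH signal means more cytotoxicity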
Method in brief: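 LDH in supernatant, resazurin→resorufin fluorescence (RFU), 72 h exposure, no re-dosing. Cells: primary hNPC spheres, one per well, EGF+FGF medium, 37C/5% CO2, pH 7.2-7.6. Fit: positive direction vs baseline and dynamic range.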

[13] = CCTE_Mundy_HCI_iCellGluta_NOG_NeuriteLength: CCTE's Neurite Outgrowth Assay in iCellGluta cells for Neurite Length, Mundy Lab (AID 2284318)
Method in brief: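 Automated high-content imaging of betaIII-tubulin (Alexa Fluor-488) and Hoechst-stained cells gave neurite length, normalized to the DMSO baseline.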

[14] = CCTE_Mundy_HCI_iCellGluta_NOG_NeuronCount: CCTE's Neurite Outgrowth Assay in iCellGluta cells for Neuron Count, Mundy Lab (AID 2284340);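 also: cells fixed about 48 h after compound addition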
Method in brief: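 Neuron count read by automated high-content imaging of Hoechst 33342 and betaIII-tubulin/Alexa Fluor-488 labelling in human iPSC glutamatergic neurons. Activity fitted relative to DMSO.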

Measured: AC50

CCCCCCCCOC(=O)c1cc(O)c(O)c(O)c1
inactive: [2] | [3] | [5] | [6]
active: [1] 76.4 µM | [4] 79.9 µM | [7] 50 µM | [8] 24.2 µM

O=C(Nc1ccc(Cl)cc1)Nc1ccc(Cl)c(Cl)c1
inactive: [1] | [9] | [2] | [3] | [10]

CC(C)(c1cc(Br)c(O)c(Br)c1)c1cc(Br)c(O)c(Br)c1
active: [11] 2.94 µM
inactive: [12]

O=C1O[C@H]([C@@H](O)CO)C(O)=C1O
inactive: [11] | [13] | [12] | [14]
